According to PubChem BioAssay AID1159580 (chemical genetic matrix, 2015):
Where “and” joins values, the source holds several entries; their conditions need not be identical. Equal entries are not always repeated. About 2,000 (36%) of roughly 5,500 compounds were called active. Inconclusive results (about 18%) are left out. No stated cut-off is given here; in the data, active means normalized growth mostly below about 0.91 (no sharp cut-off); inconclusive means no clear call, values can overlap the other calls; inactive means mostly above about 0.92. This is one part of the list.

Experiment: chemical genetic growth profiling, strain panel (AID 1159580);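 further: tested at 20 µM; growth read once vehicle control cultures reached saturation at 30 °C; 1 = growth at the plate median or of vehicle wells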
Settings: S. cerevisiae deletion strains, growth OD

Measured: normalized growth

C/C1=C/CC(C)(C)/C=C/C/C(C)=C/CC1
0.85 (active) and 1.03 (inactive): locus YHR030C, strain SLT2, stronger effect = lower value
inactive: locus YAL021C, strain ccr4, stronger effect = lower value 1.04 | locus YAL026C, strain drs2, stronger effect = lower value 0.983 | locus YAL030W, strain snc1, stronger effect = lower value 0.99 | locus YBL061C, strain skt5, stronger effect = lower value 0.985 | locus YBR009C, strain hhf1, stronger effect = lower value 0.983 | locus YBR021W, strain FUR4, stronger effect = lower value 0.95 | locus YBR023C, strain chs3, stronger effect = lower value 0.99 | locus YBR171W, strain sec66, stronger effect = lower value 0.953 | locus YBR229C, strain ROT2, stronger effect = lower value 1.03 | locus YBR231C, strain swc5, stronger effect = lower value 0.977 | locus YBR279W, strain paf1, stronger effect = lower value 0.999 | locus YCL011C, strain gbp2, stronger effect = lower value 1.02 | locus YCL016C, strain dcc1, stronger effect = lower value 1.01 | locus YCL029C, strain bik1, stronger effect = lower value 1.03 | locus YCL061C, strain MRC1, stronger effect = lower value 0.988 | locus YCL069W, strain vba3, stronger effect = lower value 0.991 | locus YCR088W, strain abp1, stronger effect = lower value 0.981 | locus YDL005C, strain med2, stronger effect = lower value 0.966 | locus YDL035C, strain GPR1, stronger effect = lower value 0.91 | locus YDL040C, strain nat1, stronger effect = lower value 0.987 | locus YDL101C, strain DUN1, stronger effect = lower value 1.01 | locus YDL185W, strain tfp1, stronger effect = lower value 1 | locus YDL192W, strain arf1, stronger effect = lower value 0.988 | locus YDR001C, strain nth1, stronger effect = lower value 0.985 | locus YDR069C, strain doa4, stronger effect = lower value 0.989 | locus YDR101C, strain arx1, stronger effect = lower value 0.991 | locus YDR137W, strain rgp1, stronger effect = lower value 0.973 | locus YDR159W, strain sac3, stronger effect = lower value 0.975 | locus YDR195W, strain ref2 0.951 | locus YDR297W, strain sur2, stronger effect = lower value 0.988 | locus YDR318W, strain mcm21, stronger effect = lower value 1.01 | locus YDR334W, strain swr1, stronger effect = lower value 0.981 | locus YDR335W, strain msn5, stronger effect = lower value 0.998 | locus YDR388W, stronger effect = lower value 0.998 | locus YDR392W, strain spt3, stronger effect = lower value 0.961 | locus YDR502C, strain sam2, stronger effect = lower value 0.983 | locus YEL003W, strain gim4, stronger effect = lower value 0.983 | locus YEL037C, strain rad23, stronger effect = lower value 0.984 | locus YEL061C, strain CIN8 (second series), stronger effect = lower value 0.982 | locus YEL061C, strain CIN8, stronger effect = lower value 0.988 | locus YER015W, strain faa2, stronger effect = lower value 1 | locus YER016W, strain bim1, stronger effect = lower value 0.987 | locus YER110C, stronger effect = lower value 1.01 | locus YER111C, strain swi4, stronger effect = lower value 0.968 | locus YER155C, strain BEM2 (second series), stronger effect = lower value 1.01 | locus YER155C, strain BEM2, stronger effect = lower value 1 | locus YER167W, strain BCK2, stronger effect = lower value 0.98 | locus YFR010W, strain ubp6, stronger effect = lower value 0.978 | locus YGL078C, strain dbp3, stronger effect = lower value 0.985 | locus YGL086W, strain mad1, stronger effect = lower value 1 | locus YGL167C, strain pmr1, stronger effect = lower value 0.977 | locus YGL173C, strain kem1, stronger effect = lower value 0.96 | locus YGL227W, strain vid30, stronger effect = lower value 0.978 | locus YGL240W, strain doc1, stronger effect = lower value 0.956 | locus YGL248W, strain PDE1, stronger effect = lower value 1.01 | locus YGL253W, strain hxk2, stronger effect = lower value 0.957 | locus YGR135W, strain pre9, stronger effect = lower value 0.967 | locus YGR252W, strain gcn5, stronger effect = lower value 1.01 | locus YHR013C, strain ard1, stronger effect = lower value 1 | locus YHR027C, strain rpn1, stronger effect = lower value 0.97 | locus YHR079C, strain IRE1 (second series), stronger effect = lower value 1.01 | locus YHR079C, strain IRE1, stronger effect = lower value 1.02 | locus YHR094C, strain hxt1, stronger effect = lower value 1.01 | locus YHR129C, strain ARP1, stronger effect = lower value 1.01 | locus YHR142W, strain chs7, stronger effect = lower value 1 | locus YHR200W, strain rpn10, stronger effect = lower value 1.01 | locus YIL066C, strain RNR3, stronger effect = lower value 1.01 | locus YIL073C, strain SPO22, stronger effect = lower value 0.95 | locus YIL125W, strain kgd1, stronger effect = lower value 0.991 | locus YIR030C, strain dcg1, stronger effect = lower value 1 | locus YJL092W, strain hpr5, stronger effect = lower value 0.988 | locus YJL095W, strain BCK1 (second series), stronger effect = lower value 1 | locus YJL095W, strain BCK1, stronger effect = lower value 0.831 and 1.06 | locus YJL115W, strain asf1, stronger effect = lower value 0.988 | locus YJL129C, strain trk1, stronger effect = lower value 0.981 | locus YJL134W, strain LCB3, stronger effect = lower value 1 | locus YJL154C, strain vps35, stronger effect = lower value 0.981 | locus YJL164C, strain tpk1, stronger effect = lower value 1.01 | locus YJL166W, strain qcr8, stronger effect = lower value 0.985 | locus YJL168C, strain set2, stronger effect = lower value 1.02 | locus YJL187C, strain SWE1 (second series), stronger effect = lower value 0.976 | locus YJR043C, strain POL32, stronger effect = lower value 0.964 | locus YJR066W, strain TOR1, stronger effect = lower value 0.986 | locus YKL009W, strain mrt4, stronger effect = lower value 0.962 | locus YKL068W, stronger effect = lower value 0.991 | locus YKL085W, strain MDH1 (second series), stronger effect = lower value 0.963 | locus YKL085W, strain MDH1, stronger effect = lower value 0.963 | locus YKL160W, strain elf1, stronger effect = lower value 1.02 | locus YKR001C, strain vps1, stronger effect = lower value 0.98 | locus YKR026C, strain gcn3, stronger effect = lower value 0.983 | locus YKR091W, strain srl3, stronger effect = lower value 0.987 | locus YLL001W, strain dnm1, stronger effect = lower value 1 | locus YLL026W, stronger effect = lower value 0.99 | locus YLL041C, strain sdh2, stronger effect = lower value 0.998 | locus YLR027C, strain aat2, stronger effect = lower value 1.01 | locus YLR058C, strain SHM2, stronger effect = lower value 1.01 | locus YLR102C, strain apc9, stronger effect = lower value 1.01 | locus YLR113W, strain HOG1, stronger effect = lower value 1.02 | locus YLR221C, strain rsa3, stronger effect = lower value 0.961 | locus YLR258W, strain gsy2, stronger effect = lower value 0.998 | locus YLR262C, strain YPT6 (second series), stronger effect = lower value 0.994 | locus YLR262C, strain YPT6, stronger effect = lower value 0.789 | locus YLR268W, strain sec22, stronger effect = lower value 1 | locus YLR320W, strain mms22, stronger effect = lower value 0.968 | locus YLR330W, strain CHS5, stronger effect = lower value 0.974 | locus YLR342W, strain FKS1 (second series), stronger effect = lower value 0.986 | locus YLR342W, strain FKS1, stronger effect = lower value 0.989 | locus YLR357W, strain rsc2, stronger effect = lower value 0.968 | locus YLR370C, strain arc18, stronger effect = lower value 1.01 | locus YLR371W, strain rom2, stronger effect = lower value 0.998 | locus YLR384C, strain iki3, stronger effect = lower value 0.984 | locus YLR418C, strain cdc73, stronger effect = lower value 0.929 | locus YML016C, strain PPZ1, stronger effect = lower value 1.04 | locus YML032C, strain rad52, stronger effect = lower value 0.99 | locus YML120C, strain ndi1, stronger effect = lower value 1 | locus YML124C, strain tub3, stronger effect = lower value 1.01 | locus YMR058W, strain fet3, stronger effect = lower value 0.992 | locus YMR078C, strain ctf18, stronger effect = lower value 1.01 | locus YMR125W, strain sto1, stronger effect = lower value 1.01 | locus YMR129W, stronger effect = lower value 0.992 | locus YMR205C, strain PFK2, stronger effect = lower value 0.994 | locus YMR223W, strain ubp8, stronger effect = lower value 1 | locus YMR231W, strain pep5, stronger effect = lower value 0.966 | locus YNL067W, strain RPL9B, stronger effect = lower value 0.869 | locus YNL071W, strain lat1, stronger effect = lower value 0.998 | locus YNL183C, strain NPR1, stronger effect = lower value 0.995 | locus YNL209W, strain ssb2, stronger effect = lower value 1 | locus YNL233W, strain BNI4, stronger effect = lower value 0.96 | locus YNL250W, strain rad50, stronger effect = lower value 0.973 | locus YNL271C, strain bni1, stronger effect = lower value 0.998 | locus YNL298W, strain CLA4, stronger effect = lower value 0.989 | locus YNL307C, strain MCK1, stronger effect = lower value 1.02 | locus YNL322C, strain KRE1 (second series), stronger effect = lower value 0.979 | locus YNL322C, strain KRE1, stronger effect = lower value 0.973 | locus YNR049C, strain mso1, stronger effect = lower value 0.976 | locus YNR052C, strain pop2, stronger effect = lower value 0.964 | locus YOL006C, strain TOP1, stronger effect = lower value 0.917 | locus YOL012C, strain htz1 1.09 | locus YOL147C, strain pex11, stronger effect = lower value 1.02 | locus YOR001W, strain rrp6, stronger effect = lower value 0.944 | locus YOR061W, strain CKA2, stronger effect = lower value 1.03 | locus YOR069W, strain VPS5, stronger effect = lower value 1.02 | locus YOR070C, strain gyp1, stronger effect = lower value 0.983 | locus YOR080W, strain dia2, stronger effect = lower value 0.969 | locus YOR083W, strain WHI5, stronger effect = lower value 1.02 | locus YOR106W, strain vam3, stronger effect = lower value 0.995 | locus YOR136W, strain idh2, stronger effect = lower value 0.995 | locus YOR144C, strain elg1, stronger effect = lower value 1.01 | locus YOR231W, strain MKK1, stronger effect = lower value 1.02 | locus YOR265W, strain rbl2, stronger effect = lower value 0.997 | locus YOR270C, strain vph1, stronger effect = lower value 0.932 | locus YOR290C, strain snf2, stronger effect = lower value 0.995 | locus YOR316C, strain cot1, stronger effect = lower value 1.01 | locus YPL051W, strain arl3, stronger effect = lower value 0.991 | locus YPL078C, strain atp4, stronger effect = lower value 1.01 | locus YPL106C, strain sse1, stronger effect = lower value 1.03 | locus YPL240C, strain hsp82, stronger effect = lower value 1.02 | locus YPL241C, strain CIN2, stronger effect = lower value 1.02 | locus YPL256C, strain CLN2, stronger effect = lower value 1.06 | locus YPR119W, strain clb2, stronger effect = lower value 1.01 | locus YPR141C, strain kar3, stronger effect = lower value 1 | locus YPR163C, strain tif3, stronger effect = lower value 1.01 | locus YPR167C, strain met16, stronger effect = lower value 1.01 | strain wtn01, stronger effect = lower value 0.993
active: locus YDL074C, strain BRE1, stronger effect = lower value 0.769 | locus YDR162C, strain NBP2, stronger effect = lower value 0.611 | locus YGR229C, strain SMI1, stronger effect = lower value 0.389 | locus YLR039C, strain RIC1, stronger effect = lower value 0.651 | locus YMR307W, strain GAS1, stronger effect = lower value 0.536 | locus YOR184W, strain ser1, stronger effect = lower value 0.865 | locus YPL055C, strain LGE1, stronger effect = lower value 0.76
